Coupling enz – counter-screen for Giardia aldolase inhibitors: coupling enzyme system; 290,000 compounds, 0.67% hits; activity change, negative = inhibition, % at 58.2 µM, hits read low; coupling enzyme system counterscreen, AmpLite Red fluorescence; in the data active = activity change below about -30%
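Counterscreen of the coupled detection system alone, without aldolase: glyceraldehyde-3-phosphate coupling enzymes plus AmpLite Red readout. Compounds at 57.5 uM final, 10 min RT preincubation, 20 min RT reaction, fluorescence 525/598 nm.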
Tau fibril FP – blocks human tau fibril formation measured by polarization. 280,000 compounds, 0.39% hits. P10636. K18 P301L tau heparin fibrillization, Alexa594 FP, 6 h. Potency, µM (series often up to 57.7 µM), for inactives: top-dose activity, negative = inhibition, actives largely listed as inhibitors; also: potency is read from the fitted curve at half-maximal effect; nearly all actives have a fitted effect of over 55% in size
Target sequence (P10636 561-689 P618L limits assumed): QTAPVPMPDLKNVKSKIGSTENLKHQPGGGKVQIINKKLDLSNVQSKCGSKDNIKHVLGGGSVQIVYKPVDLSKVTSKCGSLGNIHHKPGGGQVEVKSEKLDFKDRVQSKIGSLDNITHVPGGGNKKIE
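Human tau K18 […] P301L fragment, 15 uM unlabeled plus 0.24 uM Alexa 594-labeled tau (final), with compound and 20 uM heparin in 100 mM sodium acetate pH 7; 6 hr at 37 C, then Alexa 594 FP read.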
Tau fluor cs – counter-screen for tau fibril formation inhibitors. Potency, µM (doses to about 57.7 µM), inactives show top-dose activity change, negative = decrease. tau K18 P301L Alexa594 fluorescence, heparin fibrillization. 280,000 compounds, 0.93% hits; also: potency is read from the fitted curve at half-maximal effect; nearly all actives have a fitted effect of over 55% in size
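Human tau K18 P301L (15 uM unlabeled, 0.24 uM Alexa 594-labeled) in 100 mM sodium acetate pH 7 with 20 uM heparin, 6 hr at 37 C. ThT 30 uM added, 1 hr ambient; Alexa 594 FP and total fluorescence read at 555/632 nm.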
Sfp PPTase inh – blocks B. subtilis Sfp PPTase activity. Q9F4F7. Potency, µM, inactives show largest response in the series, negative = inhibition, hits mostly inhibitors. Biochemical Sfp PPTase activity, qHTS. 310,000 compounds, 3.5% hits;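 also: the enzyme is Sfp with the accession as filed and its product quenches rhodamine fluorescence; potency is read from the fitted curve at half-maximal effect; 0% = enzyme reaction without inhibitor and -100% = no enzyme wells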
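Buffer: 50 mM Hepes-Na pH 7.6, 10 mM MgCl2, 0.01% Nonidet P-40, 0.01% BSA. Enzyme 15 nM, pre-exposed to compound 15 min; substrates then added and fluorescence change tracked over 30 min.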
Tau ThT inhib – tau fibrillization inhibition (ThT binding). AID 1460. Potency, µM (highest dose often 57.4 µM), inactives show at the top dose activity, negative = inhibition, most hits filed as inhibitors. recombinant tau K18 P301L (four-repeat tau fragment), heparin-induced fibrillization, ThT fluorescence. 270,000 compounds, 2.1% hits; also: potency is read from the fitted curve at half-maximal effect; nearly all actives have a fitted effect of over 55% in size
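Aggregation was driven by heparin (20 uM final) acting on recombinant tau […] bearing P301L in 100 mM sodium acetate pH 7; fibrils were detected with Thioflavin T.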
Numbers without * were called inactive; u = inconclusive; x = not tested or not shown; [ ] = remark or other dose. This is a sample that favours compounds with a hit; in the whole collection about 5.2% have one here. Unless noted, calls follow the shape of the dose curve; as a rule, active = well fitted curve in the direction sought with a large enough effect; inconclusive = small, poorly fitted or top-dose-only effect, or another doubt; inactive = no such curve, though single readings can be large; an effect the other way counts as inactive or inconclusive. Unless noted, % is scaled to controls: 0 for no effect and ±100 for the full control effect.

SMILES | Coupling enz | Tau fibril FP | Tau fluor cs | Sfp PPTase inh | Tau ThT inhib
CCOC(=O)C1CCN(C(=O)c2cc(COc3ccc(OC)c4ccccc34)on2)CC1 | -37* | x | x | -1% | x
Cc1noc(/C=C/c2ccco2)c1S(=O)(=O)N1CCC(C(=O)N2CCc3ccccc3C2)CC1 | 3 | -2% | -12% | 56µM* | u
Cc1nc2ncccn2c1-c1csc(Nc2ccc(O)cc2)n1 | -2 | 7% | u | u | 10µM*
CCOC(=O)SC1=N/C(=C\c2ccc(N(C)C)cc2)C(=O)S1 | 1 | 1% | -21% | -4% | 4.5µM*
COCCNC(=O)C(c1ccc(C)cc1)N(C(=O)CCC(=O)Nc1ccccn1)c1ccccc1C (stereo not given) | 0 | x | x | 2% | x
CSC1=NSC2=NC(=O)/C(=C\c3coc4ccccc4c3=O)C(=N)N12 | 5 | u | u | -4% | 14µM*
COC(=O)CCC(=O)Nc1ccc(N=Nc2ccccc2)cc1 | 1 | -11% | u | -40% | 11µM*
COCCNC(=S)N(CCc1c(C)[nH]c2ccc(F)cc12)Cc1cccs1 | -1 | 13% | 14µM*[quencher] | 17% | -13%
CC(=O)N1c2ccc(S(=O)(=O)NCC3CCC(C(=O)NCCC(C)C)CC3)cc2CC1C (stereo not given) | x | 2% | -3% | x | 4%
CCCC[C@H]1CCCO[C@@](C(=O)NCc2ccc(C)o2)(C(F)(F)F)C1 | 0 | x | x | -26% | x
Cc1cc(C)c2c(=O)n(CC(=O)NC3CCCC3)sc2n1 | -1 | 14µM* | -24% | 2.8µM* | 13µM*
CCS(=O)(=O)N1CCN(Cc2ccc([N+](=O)[O-])cc2)CC1 | 0 | 9% | -5% | 79µM* | 2%
COc1cc2oc(-c3ccccc3)cc(=O)c2cc1OC | 0 | -9% | -18% | 7% | -15%
Nc1cc(S(=O)(=O)Nc2cc(Cl)ccc2Cl)ccc1N1CCOCC1 | 7 | u | -22% | 11µM* | u
CC(=O)c1sc(NC(=O)c2c(-c3ccccc3)c(-c3ccccc3)nn(C)c2=O)nc1C | x | 4% | -6% | x | 0%
COc1cc(C(c2c(C)[nH][nH]c2=O)c2c(C)[nH][nH]c2=O)cc([N+](=O)[O-])c1O | -28 | u | -25% | -14% | 14µM*
Cn1c(C(=O)NCCN2CCOCC2)cc2c(=O)n(C)c3ccccc3c21 | -2 | -5% | -3% | -11% | 0%
O=C(c1ccco1)N1CCN(C(=O)c2cc3c(s2)-c2ccccc2OC3)CC1 | -1 | u | -14% | 50µM* | u
CCN=c1sc(C(=O)NCCc2ccccc2)cc(=O)n1CC | 6 | -7% | -10% | 56µM* | u
Cc1ccc(Nc2nnns2)cc1C | 2 | -8% | -8% | 22µM* | u
Cc1cccc(NC(=S)N=Nc2c(O)[nH]c3ccccc23)c1 | 0 | -1% | 14µM*[quencher] | 18% | 7.9µM*
Cc1ccc2c(c1)cc(C(=O)Nc1ccc(F)cc1F)n2C | x | -12% | -13% | x | -11%
CCOc1ccc(NC(=O)Cn2c(=O)n(Cc3ccccc3)c(=O)c3sc4ccccc4c32)cc1 | x | -18% | 2% | x | 8%
Cc1ccc(NC(=O)Nc2nnc(SCC(=O)N(C(C)C)C(C)C)s2)cc1 | x | u | u | x | -8%
Cc1ccc2nc(Nc3ccc4[nH]c(=O)[nH]c4c3)c(-n3nc(C)cc3C)nc2c1 | 2 | 15% | 11µM*[quencher] | -6% | u
SMILES | Coupling enz | Tau fibril FP | Tau fluor cs | Sfp PPTase inh | Tau ThT inhib
Cc1cc(C)c2c(CC(=O)Nc3ccc(S(=O)(=O)N4CCCCC4)cc3)coc2c1 | x | u | u | x | 12%
COc1ccc(C(=O)N2C(=S)NC(=O)/C2=C\c2ccc(C)cc2)cc1 | 5 | 1% | u | 50µM* | u
CCc1nn(CC(=O)N(CC)Cc2ccccc2)c(=O)c2cc3occc3n12 | x | -10% | -3% | x | 6%
Cc1cc([N+](=O)[O-])ccc1N=Nc1c(N)[nH]n(-c2ccccc2)c1=O | 0 | u | u | 14% | 16µM*
CC(C)=CCC/C(C)=C/CO/N=C1/C[C@@H](O)[C@@H](O)[C@@H]2[C@@H]3C(=O)N([C@@H](C)c4ccccc4)C(=O)[C@H]3CC[C@H]12 | 3 | 0%[11.6 µM] | -9%[11.6 µM] | 14% | -2%[11.5 µM]
COc1cccc(NC(CNS(=O)(=O)c2ccc(Cl)cc2)c2ccccc2)c1 (stereo not given) | x | 10% | 10µM*[quencher] | x | -9%
NC(=S)Nc1nc2ccccc2s1 | -2 | u | -19% | 50µM* | -11%
Cc1ccsc1/C=N/Nc1nc2ccccc2[nH]1 | -3 | 1% | u | 0% | u
CC1Cc2cc(S(=O)(=O)CCC(=O)Nc3cccc(F)c3)ccc2N1C(=O)C1CC1 (stereo not given) | x | 0% | -9% | x | 1%
CCN1CCN(c2cc(C)c3cc(NC(=O)/C=C/c4cccc(OC)c4OC)ccc3n2)CC1 | x | 16% | 18µM*[quencher] | x | 3.2µM*
C#CCSc1nc(-c2cccs2)ccc1C#N | 0 | u | -8% | -9% | -7%
COc1ccc(N2CCN(S(=O)(=O)CCNC(=O)c3ccc(C(F)(F)F)cc3)CC2)cc1 | x | -1% | -3% | x | -1%
Cc1cccc(N2CC(C(=O)Nc3nnc(SCC(=O)Nc4cc(C)on4)s3)CC2=O)c1 (stereo not given) | -44* | -7% | 0% | -12% | -4%
COC(=O)[C@H]1CC2(CC=C(C)C)C(=O)[C@@](CC=C(C)C)(C(=O)C(C(=O)c3ccccc3)=C2OC)C1(C)C (tested in a mixture with another compound) | -1 | u | -14% | -1% | -5%
Cc1ccc(NS(=O)(=O)c2ccccc2Cl)c2c1CC(C)(C)O2 | x | -3% | -18% | -2% | -17%
O=C(N/N=C/c1ccc([N+](=O)[O-])cc1)c1cccc2cc[nH]c12 | 2 | 6% | -18% | 21% | u

Source: PubChem BioAssay
